The nature of assay [1]: circadian clock period modulators, cell-based, LOPAC library, luminescence reporter (AID 2774).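 Note: values are relative to mean of DMSO wells on each plate.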 Conditions: circadian reporter cells, at 7 µM, actives lie on both sides.
Assay [2] concerns Hepatitis C virus NS3 helicase. In words: HCV NS3 helicase inhibitors, primary screen, biochemical, fluorescence polarization, LOPAC1280 library (AID 687035; in the data active = inhibition above about 37%). The settings on record: Purified HCV NS3 helicase, Cy5-dT15 ssDNA binding fluorescence polarization; active compounds read high; concentration not given here. A general note: In fluorescence polarisation assays a small probe gives low polarisation when free and higher when bound to something large.

The nature of assay [3]: Cy5 fluorescence quenching or enhancement artefacts, artefact control for HCV NS3 helicase inhibitor project, biochemical, LOPAC1280 (AID 687037). The settings on record: Cy5-DNA-NS3h complex fluorescence interference counterscreen.
The target in assay [4] is ATP-dependent translocase ABCB1 (Homo sapiens) (UniProt P08183). The assay is described as follows: MDR1 (ABCB1) efflux transporter inhibition, cell-based (AID 377; in the data active = fluorescence slope change above about 50%). The settings on record: MDR1-expressing cells, fluorescent substrate accumulation slope; active compounds read high; concentration not given here.
Assay [5] can be described thus: hESC survival regulators, cell-based (AID 493140).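 Note: cells exposed to compounds for four days before counting.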 The settings on record: human embryonic stem cell survival screen; active compounds read high.

Values without a mark were called inactive. Inconclusive results are not listed. Active and inactive are the calls of the source. Unless noted, the rule behind the calls is not given here.

Sequence of ATP-dependent translocase ABCB1 (Homo sapiens) (P08183 whole entry, looked up): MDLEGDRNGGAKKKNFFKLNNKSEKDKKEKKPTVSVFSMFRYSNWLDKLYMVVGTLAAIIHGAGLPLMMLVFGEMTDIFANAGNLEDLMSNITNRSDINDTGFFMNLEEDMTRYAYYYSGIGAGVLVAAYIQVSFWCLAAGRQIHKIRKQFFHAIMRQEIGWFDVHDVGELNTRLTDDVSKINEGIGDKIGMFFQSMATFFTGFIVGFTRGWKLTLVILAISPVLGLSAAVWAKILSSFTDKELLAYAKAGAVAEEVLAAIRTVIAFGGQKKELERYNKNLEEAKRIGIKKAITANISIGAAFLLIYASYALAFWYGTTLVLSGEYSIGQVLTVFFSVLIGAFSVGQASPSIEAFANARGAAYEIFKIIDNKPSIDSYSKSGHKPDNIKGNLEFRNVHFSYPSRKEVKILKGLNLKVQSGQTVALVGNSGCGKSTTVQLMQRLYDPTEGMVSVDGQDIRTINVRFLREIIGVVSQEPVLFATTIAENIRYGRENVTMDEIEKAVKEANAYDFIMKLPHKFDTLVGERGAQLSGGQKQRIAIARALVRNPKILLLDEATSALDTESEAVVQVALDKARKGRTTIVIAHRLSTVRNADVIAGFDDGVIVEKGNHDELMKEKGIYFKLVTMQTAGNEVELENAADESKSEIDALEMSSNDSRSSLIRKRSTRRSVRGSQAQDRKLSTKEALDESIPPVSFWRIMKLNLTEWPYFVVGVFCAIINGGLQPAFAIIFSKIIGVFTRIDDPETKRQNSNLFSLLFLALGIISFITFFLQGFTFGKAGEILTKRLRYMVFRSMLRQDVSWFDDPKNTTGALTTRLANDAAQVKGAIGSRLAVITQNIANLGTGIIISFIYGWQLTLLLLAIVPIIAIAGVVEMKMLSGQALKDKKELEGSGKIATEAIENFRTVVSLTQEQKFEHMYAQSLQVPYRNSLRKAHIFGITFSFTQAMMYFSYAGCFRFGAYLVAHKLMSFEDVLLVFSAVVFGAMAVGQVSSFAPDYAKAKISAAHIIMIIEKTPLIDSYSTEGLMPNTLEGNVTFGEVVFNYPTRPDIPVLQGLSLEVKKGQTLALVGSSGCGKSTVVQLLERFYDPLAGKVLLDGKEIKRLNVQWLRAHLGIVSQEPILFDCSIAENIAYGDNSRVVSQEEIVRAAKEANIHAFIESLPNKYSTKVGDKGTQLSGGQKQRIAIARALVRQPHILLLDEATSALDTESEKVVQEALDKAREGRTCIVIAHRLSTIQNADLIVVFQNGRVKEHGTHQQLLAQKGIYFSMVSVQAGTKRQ

In the case of `OC[C@H]1O[C@@H](n2cnc3c(Nc4ccccc4)ncnc32)C(O)[C@H]1O` (some centres undefined), in assay [1], the period change is -0.12 h.

As for `CCCCCCCCCCCCCCCCCCNC(=O)OCC(COP(=O)([O-])OCC[n+]1ccsc1)OC` (centres undefined), the period change in assay [1] is -0.05 h. Besides, the inhibition in assay [2] was 0%. Besides, in assay [3], the fluorescence ratio (interference) is 1.

As to `Ic1ccc(N2CCN(Cc3c[nH]c4ncccc34)CC2)cc1`, in assay [1], the period change is 0.1 h. In assay [2], the inhibition was 6%. Further, the fluorescence ratio (interference) in assay [3] was 0.9.

Regarding `CC1Nc2ccccc2C1NC(=O)c1ccc(Cl)c(S(N)(=O)=O)c1` (centres undefined), in assay [4], the fluorescence slope change was 26.2%.

Take `COc1ccccc1N1CCN(CCN(C(=O)c2ccc(I)cc2)c2ccccn2)CC1`: in assay [1], the period change was 0.08 h. Besides, in assay [2], the inhibition is -4%. Also, the fluorescence ratio (interference) in assay [3] is 0.9.

`COc1cc(Br)c(CC2c3cc(OC)c(OC)cc3CCN2C)cc1OC` (centres undefined): the fluorescence slope change in assay [4] was 9.4%.

Take `CCCCN1CCC(n2c(=O)[nH]c3ccccc32)CC1`: the period change in assay [1] is -0.16 h. The inhibition in assay [2] was -2%. Moreover, the fluorescence ratio (interference) in assay [3] is 1.

Consider `COc1cc2nc(N3CCN(C(=O)OCc4ccccc4)C(C(=O)NC(C)(C)C)C3)nc(N)c2cc1OC` (centres undefined), for which the period change in assay [1] was 0.085 h. Further, the inhibition in assay [2] was -3%. Besides, the fluorescence ratio (interference) in assay [3] was 1.

`O=C(O)[C@@H]1C[C@@H](C(=O)O)N1`: the period change in assay [1] is -0.1 h. For the same compound, in assay [2], the inhibition was -1%. In addition, the fluorescence ratio (interference) in assay [3] was 1.

In the case of `NCCNC(=O)c1ncsc1-c1cccc(F)c1`, the period change in assay [1] was 0.08 h. Also, the inhibition in assay [2] was -3%. In assay [3], the fluorescence ratio (interference) was 1.

`Cc1cc(N)c2ccccc2[n+]1CCCCCCCCCCCCCC[n+]1c(C)cc(N)c2ccccc21`: in assay [1], the period change is 0.11 h.

`O=C(O)[C@@H]1C[C@H](C(=O)O)N1`: the period change in assay [1] is -0.02 h. Further, the inhibition in assay [2] is -1%. Also, the fluorescence ratio (interference) in assay [3] is 1.1.

Consider `CN1CCc2cc(O)c(O)cc2C(c2ccccc2)C1` (centres undefined), for which the period change in assay [1] was 0.07 h. In assay [2], the inhibition was -5%. In assay [3], the fluorescence ratio (interference) is 1.

On to `O=C(O)/C=C/C(O)c1ccc(Cl)cc1` (centres undefined), for which the period change in assay [1] is 0.15 h. For the same compound, in assay [2], the inhibition is 1%. Further, in assay [3], the fluorescence ratio (interference) was 1.

As to `CC(C)[C@@H](CO)Nc1nc(Nc2cccc(Cl)c2)c2ncn(C(C)C)c2n1`, in assay [1], the period change was -0.115 h.

Take `CC(C)CN(C)c1nc(N)c(C(=O)N=C(N)N)nc1Cl`: in assay [1], the period change is 0 h.

For `CCCCCCCCCCCCCCCCOCC(COCC(F)(F)F)OP(=O)(O)OCO` (centres undefined), the period change in assay [1] is 0.01 h.

As to `CC(COc1ccc(/C=C/c2ccccc2)cc1)[N+](C)(C)C` (centres undefined), the period change in assay [1] was -0.13 h. Moreover, the inhibition in assay [2] is -1%. Also, in assay [3], the fluorescence ratio (interference) was 1.

For `N#C/C(=C\c1c[nH]c2ccccc12)C(=O)c1ccc(O)c(O)c1`, in assay [1], the period change was 0.275 h.

As for `COc1ccc(CCNC[C@@H](O)c2ccc(O)cc2)cc1OC`, the period change in assay [1] is 0.05 h.

For the compound `COc1ccc(C(=O)O[C@H]2CC[C@@]3(C)C4CCC5[C@]6(O)[C@@H](O)[C@H](O)[C@H]7[C@@H](CN8C[C@@H](C)CC[C@H]8[C@@]7(C)O)[C@@H]6C[C@@]53O[C@]42O)cc1OC` (some centres undefined), the fluorescence slope change in assay [4] was 2.5%.

On to `CCCCC#Cc1nc(N)c2ncn([C@@H]3O[C@H](C(=O)NCC)[C@@H](O)[C@H]3O)c2n1`, for which, in assay [1], the period change was -0.015 h.

As for `C=N[C@@H](C(=O)N[C@@H]1C(=O)C2[C@@H](C(=O)O)C(C)(C)S[C@@H]21)c1ccccc1` (some centres undefined), the fluorescence slope change in assay [4] was 10.1%.

As to `CN1C2CCC1CC(NC(=O)c1nn(C)c3ccccc13)C2` (centres undefined), in assay [1], the period change was 0.265 h.

With `c1ccc2c(c1)CN1CCCCC1=N2`, the fluorescence slope change in assay [4] is 0.4%.

`NC(=NCCC[C@H](N)C(=O)O)NO`: the period change in assay [1] is -0.09 h.

On to `Cc1ccc(OCC(O)C(C)NC(C)C)c2c1CCC2` (centres undefined), for which, in assay [1], the period change is 0.02 h.

For `COc1ccccc1N1CCN(CCCCNS(=O)(=O)c2cccc3c(N(C)C)cccc23)CC1`, the period change in assay [1] was 0.125 h.

On to `Nc1ncnc2c1ncn2[C@@H]1O[C@H](C(=O)NC2CC2)[C@H](O)C1O` (some centres undefined), for which the period change in assay [1] is -0.165 h.

Consider `COc1ccc2c(c1)c(CC(=O)O)c(C)n2Cc1ccc(F)cc1`, for which, in assay [1], the period change is -0.005 h.

Take `COC(=O)c1c(-c2cc(OC)c(OC)c(OC)c2)c2ccc(OCc3ccccn3)cc2c(=O)n1-c1ccc(N)cc1`: the period change in assay [1] is 0.015 h.

Take `CCCCCCCCCCCCCCCC(=O)NCC(COP(=O)([O-])OCC[N+](C)(C)C)OCC` (centres undefined): the period change in assay [1] is -0.285 h.

As to `CCCn1c(=O)c2[nH]c(-c3ccc(OCC(=O)NCCN)cc3)nc2n(CCC)c1=O`, in assay [1], the period change was -0.09 h. In assay [2], the inhibition is -2%. The fluorescence ratio (interference) in assay [3] is 1.

For the compound `C[C@@H](NC(=O)/C(C#N)=C/c1ccc(O)c(O)c1)c1ccccc1`, the period change in assay [1] was 0.095 h.

Regarding `NCC1OC(OC2C(N)CC(N)C(O)C2O[C@@H]2O[C@H](CO)[C@H](OC3OC(CN)C(O)C(O)C3N)C2O)C(N)C(O)C1O` (some centres undefined), the fluorescence slope change in assay [4] was 78.1% (active).

Take `CCCNC[C@H](O)COc1ccccc1C(=O)CCc1ccccc1`: the period change in assay [1] was 0.08 h.

`CCn1cc(C(=O)O)c(=O)c2ccc(Cc3ccccc3)nc21`: in assay [1], the period change is -0.035 h.

In the case of `CN1CCc2c(cc(O)c(O)c2Cl)C(c2cccc(Cl)c2)C1` (centres undefined), in assay [1], the period change is 0.165 h.

Take `c1ccc2c3c([nH]c2c1)C1C2CCC(C4CCCNC42)N1CC3` (centres undefined): in assay [4], the fluorescence slope change was 15.6%. The survival in assay [5] is 1.58.

By inhibition is commonly meant the drop in the measured response relative to a control, in per cent.

These data come from PubChem BioAssay.
